Screening data deposited in PubChem BioAssay by several laboratories.
Compounds with a hit are over-represented: about 2.2% of the library has one in this group of screens.
MEX-5 binding – C. elegans MEX-5 TCR-2 RNA binding activity; Q9XUB2; MEX-5/FITC-TCR2 RNA binding, fluorescence polarization; active compounds read low; activity score (negative = inhibition of binding), % at 10 µM; 300,000 tested, 0.38% active; AID 1832;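 active = inhibition past about -25% in most replicates, and total fluorescence under double the plate's negative control median, limit read from the data; inconclusive = replicates evenly split on the limit, or fluorescence at least double controls; inactive = too little inhibition in most replicates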
V-ATPase pH – regulators of yeast V-ATPase proton transport | AID 504577 | 350,000 tested, 0.37% active | response, % at 10 µM | S. cerevisiae, pHLuorin cytosolic pH fluorescence; in the data active = response mostly above about 7.3%, no sharp cut-off; inactive = mostly below about 5.4%; note: actives read high
VLA-4 inh – inhibition in a human VLA-4 binding assay; VLA-4 expressing cells, ligand binding flow cytometry; 330,000 tested, 0.2% active; inhibition, % (about 7 µM as worked out from the volumes in the protocol); AID 2557; in the data active = inhibition above about 50%
GASC-1 inh – blocks human GASC-1 demethylase activity; inhibition, % at 2.35 µM; AID 2099; GST-JMJD2C(1-420) H3K9me3 demethylation, DELFIA europium; 330,000 tested, 0.069% active; Q9H3R0;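 active = more than half of a compound's replicate wells show inhibition beyond 50%, single wells judged on their own value; inconclusive = some, but no more than half, of replicates pass 50% inhibition; inactive = no replicate passes 50% inhibition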;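 note: signal counts dimethyl H3K9 product captured on neutravidin plate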
Granule exo inh – blocks lytic granule exocytosis | inhibition, % at 10 µM | 360,000 tested, 0.66% active | TALL-104 LAMP-1 surface exposure, flow cytometry; cells stimulated with thapsigargin and PMA;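 active = inhibition above about 55%, limit read from the data; inconclusive = no clear call, values can overlap the other calls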
HTR2A ag – agonists of mouse serotonin 5-HT2A receptor (HTR2A); P35363; CHO-K1 mHTR2A beta-arrestin complementation, luminescence; percent of 30 µM serotonin response; AID 624169; activation, % at 7.6 µM; 360,000 tested, 0.66% active;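 active = activation above a run cutoff, the mean activation of all tested compounds plus 3 SD, cut at about 14% in these data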
Target sequence (P35363 whole entry, looked up): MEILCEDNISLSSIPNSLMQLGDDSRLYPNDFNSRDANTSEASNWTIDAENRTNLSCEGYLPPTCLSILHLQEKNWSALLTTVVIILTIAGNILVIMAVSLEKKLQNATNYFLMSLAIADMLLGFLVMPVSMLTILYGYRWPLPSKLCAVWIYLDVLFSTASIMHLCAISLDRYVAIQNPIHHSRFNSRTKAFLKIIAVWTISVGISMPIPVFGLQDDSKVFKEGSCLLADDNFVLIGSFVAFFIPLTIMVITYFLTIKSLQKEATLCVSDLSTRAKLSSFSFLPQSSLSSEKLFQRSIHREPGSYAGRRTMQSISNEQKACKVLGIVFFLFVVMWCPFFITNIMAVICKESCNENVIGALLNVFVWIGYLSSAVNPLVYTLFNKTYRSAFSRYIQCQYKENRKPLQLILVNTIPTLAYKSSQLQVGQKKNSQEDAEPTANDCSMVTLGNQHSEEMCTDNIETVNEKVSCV
Numbers stand for hits; 0 = inactive; ? = inconclusive; - = no result given.

SMILES	MEX-5 binding	V-ATPase pH	VLA-4 inh	GASC-1 inh	Granule exo inh	HTR2A ag
Cc1ccnc(NC(=O)c2ccc(NC(=O)CC3SC(N4CCCC4)=NC3=O)cc2)c1 (centres undefined)	0	0	0	0	0	0
O=C(CN1CCOCC1)Nc1nc(-c2ccc3c(c2)CCN3S(=O)(=O)c2ccccc2)cs1	0	0	0	0	0	15.4
COc1ccc(OC)c(N=Cc2c(O)c3ccccc3oc2=O)c1	-29	0	0	0	0	0
COc1ncnc2c1NC1=C(S2)C(=NCCC(=O)O)CC(C)(C)C1	-52	0	0	0	0	0
CC(Cc1ccccc1)Nc1ncnc2c1ncn2C1OC(CO)C(O)C1O (centres undefined)	0	0	0	0	0	0
COc1ccc(CCNC(=O)C(=O)NCC2OCCN2S(=O)(=O)c2ccc(C)cc2)cc1 (centres undefined)	0	0	0	0	0	0
O=C(NCc1ccc2c(c1)OCO2)c1c(O)c2cccc3c2n(c1=O)CCC3	0	30	0	0	0	0
CC1(C)N=C(c2cccc(F)c2)C(=O)N1	0	20	0	0	0	0
Cc1ccc(C(O)P(=O)(OCCC(C)C)c2ccc(N(C)C)cc2)cc1 (centres undefined)	0	0	0	0	59.8	0
CCN(CC)S(=O)(=O)c1ccc(Cl)c(C(=O)Nc2ccc(Cl)cc2[N+](=O)[O-])c1	0	0	0	0	0	0
CCc1ccc(NC(=O)Nc2cccs2)cc1	0	0	0	0	0	0
CCCS(=O)(=O)NC(=O)C1(C)CCCN(C(=O)c2nc3ccccc3s2)C1 (centres undefined)	-	-	-	-	0	0
O=C(CS(=O)(=O)c1ccccc1)NC1CCCCC1	0	0	0	0	0	0
O=C(CN1CCN(Cc2ccc(Cl)cc2)C1=O)NCCCN1CCN(c2ccc(F)cc2)CC1	0	17	0	0	0	0
CCN1C(c2ccccc2)=C(c2ccccc2)S/C1=C/C=C1\SC(=S)N(C)C1=O	-	0	-	-	59	0
CCN(CC)CCn1c(NC(=O)c2ccccc2O)nc2ccccc21	0	0	0	0	0	0
C[C@]12CC[C@@H]3c4ccc(O)cc4CC[C@H]3[C@@H]1CCC2=O	0	93	0	0	0	0
O=Cc1cnc2ccccc2c1-c1ccccc1	0	0	0	0	80	0
O=C1N=c2ccc([N+](=O)[O-])cc2=C1c1sc(=O)[nH]c1O	-59	0	0	0	0	0
CCn1c(=S)[nH]c2c(c1=O)C(C)(C)Cc1ccccc1-2	0	13	-	0	0	0
O=S(=O)(c1ccccc1)N1CCN=C1SCc1ccc(Cl)c(Cl)c1	0	37	0	0	0	0
Cn1nc(-c2ccc(Cl)cc2)nc2c(=O)n(C)c(=O)nc1-2	-41	-	0	?	-	-
COc1ccccc1/C=N/NS(=O)(=O)c1ccccc1	0	0	0	0	0	0
COC(=O)C1=COC(C)C2CN3CCc4c([nH]c5cc(OC)c(OC)cc45)C3CC12 (centres undefined)	-35	0	0	0	0	0
O=S(=O)(c1ccccc1)N1CCN=C1SCc1ccc(Cl)cc1	0	0	0	0	0	0
SMILES	MEX-5 binding	V-ATPase pH	VLA-4 inh	GASC-1 inh	Granule exo inh	HTR2A ag
CCOC(=O)Cc1csc(NC(=O)c2sc3nc4cc(C)ccc4cc3c2N)n1	-49.9	0	0	0	0	0
COc1cccc(/C=N/NC(=O)c2ccc(-c3ccccc3)cc2)c1O	0	0	0	0	59.0	0
CN=c1scc(C)n1/N=C/c1ccc(O)c(O)c1O	-32.1	0	0	0	0	0
CCOC(=O)C[C@H]1c2ccccc2S(=O)(=O)N1C1CC1	0	0	0	0	0	0
CCn1nnnc1SCC(=O)N1CCCc2ccccc21	0	24.1	0	0	0	0
O=C(NCc1ccc(F)cc1)C(Cc1ccccc1)n1cccc1 (centres undefined)	0	0	0	0	0	0
O=C(OCC(=O)c1c[nH]c2ccccc12)c1cccc([N+](=O)[O-])c1	-	0	0	-	0	0
CN(C)CCN(C(=O)/C=C/c1cccs1)c1nc2c(F)cc(F)cc2s1	-	0	0	0	65	0
CCOc1ccccc1C(=O)N[C@H](C(=O)NNC(=O)c1cccs1)C(C)C	-	0	0	0	0	0
CCOC(=O)C1=C(Cn2cnc3ccccc32)NC(=O)NC1c1cc(C)ccc1C (centres undefined)	0	0	0	0	0	59
O=C(NN1C(=O)c2ccccc2NC1c1ccccn1)c1ccc(Br)cc1 (centres undefined)	-30	0	0	0	0	0
COc1ccc(-n2c(C)cc(/C=N/Nc3nnc(C)n3N)c2C)cc1	0	0	0	68	0	0
Cc1ccc(S(=O)(=O)c2nc(-c3ccccc3)oc2NCc2cccnc2)cc1	0	0	0	0	0	0
COc1cc(F)ccc1-c1csc(C(O)c2ccccc2)n1 (centres undefined)	-	-	-	-	0	0
COc1ccc(N(C)S(=O)(=O)c2ccc3c(c2)CCN3C(=O)C2CC2)c(OC)c1	-	0	0	0	0	0
CCc1ccc(NC(=O)/C(C#N)=C/c2cc3ccc(C)cc3nc2N2CCOCC2)cc1	-41	0	-	0	0	0
CCc1ccc(NC(=O)C2CCCN2c2nn3c(=O)cc(C)nc3s2)cc1 (centres undefined)	0	0	0	0	0	0
C#CCOCCOCCOCCNc1nc(N2CCN(C(=O)C([C@@H](C)CC)n3cc(C(N)Cc4ccc(O)cc4)nn3)CC2)nc(N2CCN(C(=O)[C@H](CCC(=O)O)n3cc(C(N)Cc4ccc(O)cc4)nn3)CC2)n1 (some centres undefined)	0	0	-	?	64	0
O=c1c2cc([N+](=O)[O-])ccc2sn1-c1ccccc1	-	0	-	-	0	0
Nc1ncnc2c1ncn2[C@@H]1O[C@H](C(=O)NS(=O)(=O)c2ccccc2[N+](=O)[O-])[C@@H](O)[C@H]1O	-	-	-	-	0	0
Cc1ccc(C(=O)c2ccc(C)cc2)cc1	0	0	0	0	0	0
CCn1cc(C(=O)NCc2ccccn2)c(=O)c2cc(S(=O)(=O)N3CCCCC3)ccc21	-72	-	-	0	-	-
CCc1sc(C(C2C(=O)CC(C)(C)CC2=O)C2C(=O)CC(C)(C)CC2=O)cc1[N+](=O)[O-]	0	8.1	0	0	0	0
Cc1cccc(NC(=O)CNC(=O)c2cc(C3CC3)nn2-c2ccccc2)c1C	-	24	-	-	0	0
C[C@H](CO)N1C[C@H](C)[C@@H](CN(C)S(C)(=O)=O)Oc2ccc(NC(=O)Nc3ccccc3)cc2C1=O	-	0	0	0	0	0
Cc1ccc(OCC(=O)N2CCN(C(=O)c3ccco3)CC2)cc1	0	0	0	0	0	0
COc1ccc2[nH]c3c(c2c1)CCN1C(=O)C(CC(=O)NCCCn2ccnc2)C[C@H](C(=O)N2CCCCC2)[C@@]31C (some centres undefined)	-	0	-	-	0	0
NC1=NC(=O)/C(=C\c2ccc(-c3ccc(Cl)cc3)o2)S1	0	0	0	0	0	0
